Test results published in PubChem BioAssay (NCATS).
Inconclusive results are not listed. Calls of active or inactive are those of the source. Calls come from the whole dose curve; as a rule, active = well fitted cell-killing curve with a large enough effect; inconclusive = small, poorly fitted or top-dose-only effect, or effect the other way; inactive = flat fitted curve, though single readings scatter.

Columns and labels:
Assay in all cases: Primary qHTS to identify gynecologic anti-cancer compounds using libraries of approved drugs and bioactive compounds (AID 1345084); note: nearly all actives have a fitted effect of over 55% in size
[1] = tested on: C33A; details: Gynecologic cancer cell panel viability, ATPlite luminescence, 48 h; series mostly up to 57.5 µM
Method in brief: (§1)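 In this quantitative HTS, cell killing is estimated from loss of ATP-dependent luciferase light. Cells see five compound concentrations over a 48 h exposure.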

[2] = tested on: CAOV3; details: Gynecologic cancer cell panel viability, ATPlite luminescence, 48 h; series mostly up to 57.5 µM
Method in brief: as §1

[3] = tested on: CASKI; details: Gynecologic cancer cell panel viability, ATPlite luminescence, 48 h; series mostly up to 57.5 µM
Method in brief: as §1

[4] = tested on: Es-2; details: Gynecologic cancer cell panel viability, ATPlite luminescence, 48 h; series mostly up to 57.5 µM
Method in brief: as §1

[5] = tested on: HeLa; details: Gynecologic cancer cell panel viability, ATPlite luminescence, 48 h; series mostly up to 57.5 µM
Method in brief: as §1

[6] = tested on: Hek293T; details: Gynecologic cancer cell panel viability, ATPlite luminescence, 48 h, control line for the selectivity index; series mostly up to 57.5 µM
Method in brief: as §1

[7] = tested on: JEG-3; details: Gynecologic cancer cell panel viability, ATPlite luminescence, 48 h; series mostly up to 57.5 µM
Method in brief: as §1
% is set by controls: 0 for no effect and ±100 for the full control effect.

CCC[C@@H]1C[C@@H](C(=O)N[C@@H]([C@H]2O[C@H](SC)[C@H](OP(=O)(O)O)[C@@H](O)[C@H]2O)[C@H](C)Cl)N(C)C1
inactive: Potency [1] | Potency [2] | Potency [3] | Potency [4] | Potency [5] | Potency [6] | Potency [7]

COc1c(C)c2c(c(O)c1C/C=C(\C)CC/C=C(\C)CCC(=O)O)C(=O)OC2
inactive: Potency [1] | Potency [2] | Potency [3] | Potency [4] | Potency [5] | Potency [6] | Potency [7]

CC(=O)O[C@@H]1[C@H]2[C@@H](OC(=O)c3ccccc3)[C@@H](C)C[C@]2(O)[C@H](OC(C)=O)[C@@]2(C)[C@@H]3CC(C)(C)C(=O)[C@]3(OC(C)=O)C[C@@]12C
inactive: Potency [1] | Potency [2] | Potency [3] | Potency [4] | Potency [5] | Potency [6] | Potency [7]

CC1(CO)CC[C@]2(C(=O)O[C@@H]3O[C@H](CO)[C@@H](O)[C@H](O)[C@H]3O)CC[C@]3(C)C(=CCC4[C@@]5(C)C[C@H](O)[C@H](O[C@@H]6OC[C@@H](O)[C@H](O)[C@H]6O)[C@@](C)(CO)C5CC[C@]43C)C2C1 (some centres not stated)
inactive: activity change, negative = cytotoxicity [1] 5.37% [at 11.6 µM] | activity change, negative = cytotoxicity [2] -5.98% [at 11.6 µM] | activity change, negative = cytotoxicity [3] 3.16% [at 11.6 µM] | activity change, negative = cytotoxicity [4] -0.538% [at 11.6 µM] | activity change, negative = cytotoxicity [5] 1.08% [at 11.6 µM] | activity change, negative = cytotoxicity [6] 6.32% [at 11.6 µM] | activity change, negative = cytotoxicity [7] 16.2% [at 11.6 µM]

OCC1=CC[C@@H]2C=CO[C@@H](O[C@@H]3O[C@H](CO)[C@@H](O)[C@H](O)[C@H]3O)[C@H]12
inactive: Potency [1] | Potency [2] | Potency [3] | Potency [4] | Potency [5] | Potency [6] | Potency [7]

OC[C@H]1O[C@@H](OCCc2ccc(O)cc2)[C@H](O)[C@@H](O)[C@@H]1O
inactive: Potency [1] | Potency [2] | Potency [3] | Potency [4] | Potency [5] | Potency [6] | Potency [7]

CC(C)[C@@H](C)/C=C/[C@@H](C)[C@H]1CC[C@H]2C3=CC=C4C[C@@H](O)CC[C@]4(C)[C@H]3CC[C@]12C
inactive: Potency [1] | Potency [2] | Potency [3] | Potency [4] | Potency [5] | Potency [6] | Potency [7]

C/C(=C\CO)CC/C=C(\C)C(=O)O[C@H]1[C@H](OC2OC=C(C(=O)O)C3CCC(C)(O)C23)O[C@H](CO)[C@@H](O)[C@@H]1O (some centres not stated)
inactive: Potency [1] | Potency [2] | Potency [3] | Potency [4] | Potency [5] | Potency [6] | Potency [7]

COc1ccccc1-n1c(SCC(=O)Nc2nc3ccc(C)cc3s2)nc2c(c1=O)SCC2
inactive: Potency [1] | Potency [2] | Potency [3] | Potency [4] | Potency [5] | Potency [6] | Potency [7]

Cc1cc(O)cc(Oc2cc(C)c(C(=O)O)c(O)c2)c1
inactive: Potency [1] | Potency [2] | Potency [3] | Potency [4] | Potency [5] | Potency [6] | Potency [7]

CC(C)(O)/C=C1/C(=O)C(C)(C)C(=O)C(C)(C)C1(O)O[C@@H]1O[C@H](COC(=O)c2cc(O)c(O)c(O)c2)[C@@H](O)[C@H](O)[C@H]1O (some centres not stated)
inactive: Potency [1] | Potency [2] | Potency [3] | Potency [4] | Potency [5] | Potency [6] | Potency [7]

C[C@@H]1CC[C@]2(C(=O)O[C@@H]3O[C@H](CO)[C@@H](O)[C@H](O)[C@H]3O)CC[C@]3(C)C(=CCC4[C@@]5(C)C[C@@H](O)[C@H](O)C(C)(C)C5CC[C@]43C)C2[C@]1(C)O (some centres not stated)
inactive: Potency [1] | Potency [2] | Potency [3] | Potency [4] | Potency [5] | Potency [6] | Potency [7]

FC(F)(F)c1cc(C(F)(F)F)c2ccc3nc(-c4nnco4)cn3c2n1
inactive: Potency [1] | Potency [2] | Potency [3] | Potency [4] | Potency [5] | Potency [6] | Potency [7]

O=c1ccn(C2OC(CO)C(O)C2O)c(=O)[nH]1 (configuration not stated)
inactive: Potency [1] | Potency [2] | Potency [3] | Potency [4] | Potency [5] | Potency [6] | Potency [7]

COC(=O)CC[C@@H](C)[C@H]1CC[C@H]2[C@@H]3CC(=O)[C@H]4C[C@H](OC(C)=O)CC[C@]4(C)[C@H]3CC[C@]12C
inactive: Potency [1] | Potency [2] | Potency [3] | Potency [4] | Potency [5] | Potency [6] | Potency [7]

C[C@@H]1O[C@@H](O[C@H]2[C@H](OC(=O)[C@]34CCC(C)(C)C[C@H]3C3=CCC5[C@@]6(C)C[C@H](O)[C@H](O[C@@H]7O[C@H](CO[C@@H]8OC[C@H](O)[C@H](O)[C@H]8O)[C@@H](O)[C@H](O)[C@H]7O)C(C)(C)C6CC[C@@]5(C)[C@]3(C)C[C@H]4O)OC[C@@H](O)[C@@H]2O)[C@H](O)[C@H](O[C@@H]2OC[C@](O)(CO)[C@H]2O)[C@H]1O[C@@H]1OC[C@H](O)[C@H](O[C@@H]2OC[C@@H](O)[C@H](O)[C@H]2O)[C@H]1O (some centres not stated)
inactive: activity change, negative = cytotoxicity [1] -0.101% [at 6.55 µM] | activity change, negative = cytotoxicity [2] 12.2% [at 6.55 µM] | activity change, negative = cytotoxicity [3] 2.2% [at 6.55 µM] | activity change, negative = cytotoxicity [4] -0.0559% [at 6.55 µM] | activity change, negative = cytotoxicity [5] 19.1% [at 6.55 µM] | activity change, negative = cytotoxicity [6] 7.42% [at 6.55 µM] | activity change, negative = cytotoxicity [7] -3.85% [at 6.55 µM]

C=C1CCC2[C@@](C)(C=O)CCC[C@]2(C)[C@H]1CC/C(C)=C/CO (some centres not stated)
inactive: Potency [1] | Potency [2] | Potency [3] | Potency [4] | Potency [5] | Potency [6] | Potency [7]

CO/N=C(/C(=O)N[C@@H]1C(=O)N2C(C(=O)O)=C(CSC(=O)c3ccco3)CS[C@H]12)c1csc(N)n1
inactive: Potency [1] | Potency [2] | Potency [3] | Potency [4] | Potency [5] | Potency [6] | Potency [7]

C=C[C@](C)(CC/C=C(\C)C(=O)O)O[C@@H]1OC[C@H](O)[C@H](O)[C@H]1O
inactive: Potency [1] | Potency [2] | Potency [3] | Potency [4] | Potency [5] | Potency [6] | Potency [7]

COC1=CC(=O)O[C@@H](CCc2ccccc2)[C@@H]1O
inactive: Potency [1] | Potency [2] | Potency [3] | Potency [4] | Potency [5] | Potency [6] | Potency [7]

C=C1CC2[C@]3(C)C(=C(O)C(=O)[C@@]2(C)[C@]2(C(=O)OC)C(=O)C(C)OC(=O)[C@@]12C)C(C)(C)C(=O)CC3O (some centres not stated)
inactive: Potency [1] | Potency [2] | Potency [3] | Potency [4] | Potency [5] | Potency [6] | Potency [7]
